# Bioassay records as filed in PubChem BioAssay.
# The list is not random: actives were taken first. Their share in the collection is about 3.2%.
# HBB splice mod = hemoglobin beta splicing modulation; HBB splicing reporter cell assay, activation; EGFP reporter with mutant IVS2-654 intron; response scale: normalised to 500 nM splice-correcting PNA; Potency, µM (highest dose often 46.1 µM), for inactives: at the top dose activation, usual class: activators; 65,000 tested, 0.06% active; AID 925; also: potency is read from the fitted curve at half-maximal effect; 0% is about no effect
#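 Compounds were applied for 2 days to HeLa EGFP-654 cells, 500/well in Optimem with 2% FCS. The reporter's EGFP is disrupted by mis-splicing of beta-globin intron IVS2-654. Readout: summed well GFP fluorescence from 488 nm laser scanning; reference was 500 nM antisense […] 654 PNA.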
# Epigenetic mod = epigenetic modulators derepressing GFP locus in mouse cells; Potency, µM (titrated, usually from 46.1 µM), inactives show at the top dose GFP derepression (activation); AID 597; 68,000 tested, 0.09% active; mouse C127i GFP locus derepression, cytometry, 30 h; also: % of control where 0% means no effect
#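 Murine C127i mammary cells carrying a silenced, stably integrated CMV-driven GFP reporter were treated with compound for 30 hours at 37 C. After PBS washes, GFP-positive cells were counted by laser-scanning microplate cytometry.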
# Tau filament bind = tau filament binding | P10636 | recombinant tau filaments, thioflavin S fluorescence, 15 h; filaments grown with octadecylsulfate alongside compound | Potency, µM (series often up to 57.1 µM), for the others: at the top dose activity change, negative = inhibition | 71,000 tested, 2% active | AID 596;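 also: potency is read from the fitted curve at half-maximal effect; % is scaled to controls: 0 for no effect and ±100 for the full control effect; actives lower thioflavin S fluorescence by blocking filaments or displacing dye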
#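 Assay mix: 1 uM His-tagged tau, 30 uM sodium octadecylsulfate, thioflavine S dye in HEPES/NaCl/DTT buffer. Compound is added prior to the inducer. Fluorescence after 15 h at 37 C.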
# 15-hLO inh = 15-hLO (ALOX15) enzyme inhibition. P16050. purified 15hLO-1, xylenol orange hydroperoxide absorbance. Potency, µM (top dose mostly 57.1 µM), without a hit: at the highest dose activity change, negative = inhibition, usual class: inhibitors. 74,000 tested, 1.4% active. AID 887; also: potency is read from the fitted curve at half-maximal effect; % is scaled to controls: 0 for no effect and ±100 for the full control effect; nearly all actives have a fitted effect of over 55% in size
# Target sequence (P16050 whole entry, looked up): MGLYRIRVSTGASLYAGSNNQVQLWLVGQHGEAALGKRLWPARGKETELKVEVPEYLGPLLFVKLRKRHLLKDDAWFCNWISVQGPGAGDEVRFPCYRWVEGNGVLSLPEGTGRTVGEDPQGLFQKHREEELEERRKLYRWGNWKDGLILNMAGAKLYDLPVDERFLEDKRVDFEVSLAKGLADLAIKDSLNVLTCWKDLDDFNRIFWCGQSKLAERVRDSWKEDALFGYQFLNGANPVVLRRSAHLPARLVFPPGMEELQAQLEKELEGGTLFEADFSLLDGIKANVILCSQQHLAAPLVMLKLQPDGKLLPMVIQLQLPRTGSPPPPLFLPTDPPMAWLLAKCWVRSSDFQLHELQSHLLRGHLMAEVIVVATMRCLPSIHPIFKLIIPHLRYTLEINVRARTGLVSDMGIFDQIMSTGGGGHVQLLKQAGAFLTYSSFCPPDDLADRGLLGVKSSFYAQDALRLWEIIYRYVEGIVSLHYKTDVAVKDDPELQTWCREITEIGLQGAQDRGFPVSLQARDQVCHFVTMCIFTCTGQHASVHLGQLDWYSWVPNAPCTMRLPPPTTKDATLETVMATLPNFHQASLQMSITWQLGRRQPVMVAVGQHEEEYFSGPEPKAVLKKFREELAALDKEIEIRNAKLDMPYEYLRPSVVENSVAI
#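 Hydroperoxide formed from arachidonic acid (50 uM) by purified human 15hLO-1 (40 nM) oxidizes ferrous iron, and the ferric-xylenol orange complex is read at 573 versus 405 nm. Compounds were preincubated 15 min; reaction ran 6 min at room temperature.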
# Pol III holo inh = inhibitors of bacterial DNA polymerase III holoenzyme. reconstituted DNA polymerase III holoenzyme replication, biochemical. Potency, µM (highest dose often 57.1 µM), for the others: at the highest dose activity change, negative = inhibition. 71,000 tested, 0.25% active; also: potency is read from the fitted curve at half-maximal effect; % is scaled to controls: 0 for no effect and ±100 for the full control effect
#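 Reconstituted *E. coli* holoenzyme (0.35 nM Pol III, 1 nM beta, 154 nM SSB, 2 nM primase) was preincubated with compound for 15 min at RT. Synthesis on 1.4 nM ssM13Gori ran 35 min, then was stopped with PicoGreen/EDTA and read as dsDNA fluorescence.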
# Ub-GFP proteasome = inhibits proteasome, raising ubiquitin-GFP reporter fluorescence; Ubiquitin-GFP reporter cells, proteasome inhibition, GFP fluorescence; response scale: untreated = 0%, 10 µM MG-132 = 100%; Potency, µM (titrated, usually from 45.9 µM), for inactives: top-dose activation (GFP accumulation), usual class: activators; 67,000 tested, under 10 active; AID 526; active = well fitted activation curve with a large enough effect, not every such curve was filed as active; inconclusive = small, poorly fitted or top-dose-only effect, or another doubt; inactive = no such curve, though single readings can be large or run the other way; also: potency is read from the fitted curve at half-maximal effect
#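 Proteasome block read as GFP accumulation: ubiquitin(G76V)-GFP U2OS cells exposed to compound (2.9 nM–46 uM) for 4 hr at 37 C. Normalization used untreated cells as 0% and 10 uM MG-132 as 100%; concentration-response curves fitted.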
# * marks the source's active call; other numbers are inactive results; ? = inconclusive; nt = no result given; ! = a repeat was not active; [ ] = dose if it differs, or a comment. Unless noted, calls follow the shape of the dose curve; as a rule, active = well fitted curve in the direction sought with a large enough effect; inconclusive = small, poorly fitted or top-dose-only effect, or another doubt; inactive = no such curve, though single readings can be large; an effect the other way counts as inactive or inconclusive.
SMILES,HBB splice mod,Epigenetic mod,Tau filament bind,15-hLO inh,Pol III holo inh,Ub-GFP proteasome
N#Cc1nc(N2CCCCC2)nc(N2CCOCC2)n1,0.9%,0.0%,2.51µM*,8.0%,3.3%,0.8%
CCC(C)c1ccc(O)c(N)c1 (stereo unspecified),0.5%[57.5 µM],-2.2%,?,12.6µM*,-2.1%,-3.5%
COc1cc(NS(C)(=O)=O)c(OC)cc1NC(=O)c1ccccc1,-0.6%,2.6%,15.8µM*,1.8%,-8.0%,-6.0%
O=C(O)[C@@H]1[C@H](C(=O)O)[C@H]2C(=O)C=C[C@H]1N2Cc1ccccc1,0.2%[9.22 µM],-3.4%[9.22 µM],-5.1%[11.4 µM],4.9%[11.4 µM],-6.8%[11.4 µM],-3.3%[9.17 µM]
Cc1ccc(N=Cc2ccc(O)cc2O)cc1F,-3.8%,2.5%,-29.7%,-7.8%,0.3%,-15.8%
CC(=O)Nc1ccc2c(c1)/C(=C/c1ccc([N+](C)(C)C)cc1)c1ccccc1-2,1.4%[9.22 µM],-3.4%[9.22 µM],3.16µM*,8.1%[11.4 µM],-14.0%[11.4 µM],3.6%[9.17 µM]
COc1ccc(CCN(C)CCC[C@@](C#N)(c2cc(OC)c(OC)c(OC)c2)C(C)C)cc1OC,-1.6%,-2.2%,-21.9%,-2.8%,2.7%,1.6%
Cc1ccccc1Nc1nnc(SCC(=O)NC(=O)NCc2ccco2)s1,-0.4%[57.5 µM],4.3%,-8.6%,15.8µM*,-6.3%,-3.8%
CC1(C)CC(=O)C(C(c2cccc(O)c2O)C2C(=O)CC(C)(C)CC2=O)C(=O)C1,-0.6%[9.22 µM],-3.0%[9.22 µM],2.3%[11.4 µM],17.9%[11.4 µM],-8.9%[11.4 µM],1.5%[9.17 µM]
COc1ccc2cc3c(N)c(C(=O)N4CCCC4)sc3nc2c1,0.4%,-0.3%,20µM*,?,-10.9%,6.7%
CCOc1ccc(NCc2nnc(SCC(=O)Nc3cc(C)on3)n2-c2ccc(OC)cc2)cc1,-1.0%,0.0%,15.8µM*,-10.9%,-5.6%,-6.5%
O=C(Nc1ccc(N2CCOCC2)cc1)c1ccc2nc(-c3ccco3)c(-c3ccco3)nc2c1,0.0%,0.0%,7.94µM*,-22.8%,-3.2%,-0.8%
CN(C)c1ccc(/C(=N\O)C(F)(F)F)cc1,-2.9%[0.0738 µM],1.9%,-12.1%[11.4 µM],?,-0.2%[11.4 µM],-1.7%[9.17 µM]
COc1ccc(Oc2cn[nH]c2-c2ccc(O)cc2O)cc1,4.7%[0.369 µM],0.0%,-9.2%,-16.4%,1.5%,-4.3%
CCOc1ccc(NC2c3ccccc3C(=O)N2Cc2ccco2)cc1 (stereo unspecified),-1.6%,1.9%,15.8µM*,-12.3%,-3.5%,-2.9%
COc1ccc2[nH]cc(CCNc3cc(-c4c(C)noc4C)ncn3)c2c1,0.4%,0.0%[9.22 µM],-27.1%,?,-3.9%,-4.5%
COc1cc(CNc2ccc(C)c(C)c2)cc(OC)c1OC,-2.4%[9.22 µM],1.9%,?,10µM*,-9.1%,-8.2%
CSc1ncnc2nc[nH]c12,-0.2%,nt,-4.2%,-19.1%,-2.1%,-0.7%
O=C(O)CNC(=O)c1ccccc1O,1.4%[9.22 µM],-7.1%[9.22 µM],3.8%[11.4 µM],-9.4%[11.4 µM],-9.5%[11.4 µM],-0.7%[9.17 µM]
O=C(O)[C@@H]1CCCN[C@H]1C(=O)O,0.4%,-1.1%,-7.7%,5.2%,-2.2%,-3.2%
Oc1ccc2c(c1)OC(c1ccc(O)c(O)c1)C(O)C2 (stereo unspecified),nt,nt,nt,12.6µM*,nt,nt
N#Cc1c2c(c(=S)n(-c3ccccc3)c1N)CCCC2,-0.9%[0.0738 µM],-1.5%,339.5%[11.4 µM],1.58µM*,-16.1%[11.4 µM],-1.3%[9.17 µM]
O=[N+]([O-])c1ccc(Cl)c(CNc2ncnc3c2ncn3[C@@H]2CCCCO2)c1,1.5%[9.22 µM],-3.4%[9.22 µM],-6.1%[11.4 µM],5.8%[11.4 µM],-10.6%[11.4 µM],1.0%[9.17 µM]
CCCOc1ccccc1NC(=O)c1ccc(N)cc1,-1.0%,-1.1%,2.9%,4.3%,-11.2%,9.7%
O=C1c2ccccc2C(Nc2ccc(F)c(Cl)c2)N1Cc1ccco1 (stereo unspecified),-1.0%,3.4%,12.6µM*,?,0.1%,-2.9%
Cc1cc(C)c(/C=C2/C(=O)Nc3ccccc32)[nH]1,31.6µM*,0.5%,1µM*,?,-5.5%,-3.4%
NCCSCCC(=O)O,2.4%[9.22 µM],0.0%[9.22 µM],1.0%[11.4 µM],0.2%[11.4 µM],-4.8%[11.4 µM],-2.7%[9.17 µM]
COC(=O)[C@H](Cc1ccccc1)NC(=O)[C@@H](C)CO,1.8%[9.22 µM],nt,nt,0.0%[11.4 µM],nt,nt
COc1ccc(-c2nc3cnc(N4CCN(C)CC4)nc3n(Cc3cccc(OC)c3)c2=O)cc1,2.2%,-0.5%[9.22 µM],69.8%,0.8%,4.9%,-4.6%
